# PubChem BioAssay (EPA / NIEHS)
# Active and inactive are the calls of the source. The calls were made as follows: active = hit-call score of the fitted dose curve at least 0.9, where 1 is the maximum; inactive = score below 0.9.
# Experiment: BSK_IMphg_SRB.Mphg: Macrophage Viability Assessment in the BioMAP Diversity Plus: IMphg Assay (AID 2284295)
# Details: primary human endothelial cells with macrophages
# Procedure: BSK_IMphg is a cell-based, multiplexed-readout assay that uses venular endothelial cells and macrophages, a human vascular primary cell, with measurements taken at 24 hours after chemical dosing in a microplate: 96-well plate.BSK_IMphg_SRB.Mphg is an assay component measured in the BSK_IMphg assay. It measures […] related to cell death using Sulforhodamine staining technology.Data from the assay component BSK_IMphg_SRB.Mphg was analyzed at the endpoint, BSK_IMphg_SRB.Mphg, in the positive analysis fitting direction relative to DMSO as the negative control and baseline of activity. Using a type of viability reporter, gain or loss-of-signal activity can be used to understand protein changes. To generalize the intended target to other relatable targets, this assay endpoint is annotated to the 'cell morphology' intended target family, where the subfamily is 'cell conformation'.
# The levels of cell surface (or secreted, indicated by the prefix "s") biomarker endpoints were measured by ELISA. Overt cytotoxicity to cells in confluent adherent cultures (all systems other than the BT system) was assessed by measuring total protein levels using sulforhodamine B (SRB) staining in parallel cultures at the time of biomarker measurements, indicated as SRB endpoints. For proliferation assays for adherent cell types, individual cell types are cultured at sub-confluence and relative cell numbers quantified by SRB staining at time points optimized for each system (48 h: 3C and CASM3C systems; 72 h: BT and HDF3CGF systems; 96 h: SAg system). SRB was performed by staining cells with 0.1% SRB after fixation with 10% TCA and reading wells at 560 nm.Viability and proliferation of PBMC (T cells) was quantified by Alamar Blue reduction for the SAg and BT systems. For PBMC viability (referred to as PBMC Cytotoxicity within the assay endpoint names), cells were plated (75,000/well in a 96-well plate) and then chemical samples added for 1 h before addition of activators, SEB and TSST-1 (20 ng/mL final concentration each). Cells were incubated for 90 h. Then, Alamar Blue (20 uL/well) (Invitrogen, Cat DAL1100) was added for 6 h, and the plates were read with a fluorescence microplate reader at 546/580 nm (excitation/emission). For PBMC proliferation, cells were plated and activated as above but incubated for only 16 h prior to addition of Alamar Blue. Plates were read after 6 h.
row,SMILES,outcome
1,NCC(F)(F)C(F)(F)C(F)(F)C(F)(F)F,inactive
2,O=C(Cl)C(F)(F)C(F)(F)C(F)(F)C(=O)Cl,inactive
3,FC(F)C(F)(F)COCC1CO1 (stereo not given),inactive
4,C[Si](C)(C)C(F)(F)C(F)(F)C(F)(F)F,inactive
5,O=S(=O)(O)CCC(F)(F)C(F)(F)C(F)(F)C(F)(F)C(F)(F)C(F)(F)F,inactive
6,FC(F)(F)COC(OCC(F)(F)F)OCC(F)(F)F,inactive
7,FC(F)(F)C(F)(F)C(F)(F)C(F)(F)C(F)(F)C(F)(F)I,inactive
8,OC(O)(C(F)C(O)(O)C(F)(F)F)C(F)(F)F,inactive
9,OCCC(F)(F)C(F)(F)C(F)(F)C(F)(F)F,inactive
10,FC(F)=C(F)C(F)(F)C(F)(F)C(F)(F)C(F)(F)C(F)(F)C(F)(F)F,inactive
